# According to PubChem BioAssay AID493248 (Broad Institute, 2011):
# The campaign covered roughly 2,300 compounds. About 1,400 (61%) were called active. Roughly 7% stayed inconclusive and do not appear here. The rule behind the calls is not given here. The set was probably picked from earlier hits. A selection follows. Measured potencies and affinities stand elsewhere.
# Biological target: FAD-linked sulfhydryl oxidase ALR (Homo sapiens) (UniProt P55789)
# Test: inhibitors of human ALR sulfhydryl oxidase, dose response, biochemical, H2O2 detection, luminescence, cherry-pick (AID 493248)
# Details: purified ALR, DTT oxidation, H2O2 HRP-luminol luminescence; at 10 µM (top of the series)
# FAD-linked sulfhydryl oxidase ALR (Homo sapiens), sequence (P55789 whole entry, looked up): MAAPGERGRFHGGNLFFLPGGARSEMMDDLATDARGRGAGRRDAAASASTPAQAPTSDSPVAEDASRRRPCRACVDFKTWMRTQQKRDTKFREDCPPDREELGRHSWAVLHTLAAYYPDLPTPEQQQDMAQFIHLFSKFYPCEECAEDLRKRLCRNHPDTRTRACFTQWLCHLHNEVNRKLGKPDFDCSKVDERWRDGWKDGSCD
row,Structure (SMILES),"activity change, negative = inhibition [%]"
1,COc1ccc(-c2coc3cc(O)ccc3c2=O)cc1O,-45.2
2,COC(=O)c1c(-c2ccc(C)cc2)csc1N,-4.41
3,Cc1cccc(C(=O)Nc2ccc(O)cc2)c1,-86.3
4,Cc1oc(-c2ccccc2)cc1C(=O)Nc1cccc(C(=O)O)c1,-45.5
5,COc1ccccc1C(=O)Nc1nc2nc(-c3ccccc3)cc(=O)n2[nH]1,-46.5
6,Cc1cc(C)nc(NS(=O)(=O)c2ccc(NC(=O)Cc3ccccc3F)cc2)n1,-98.5
7,c1ccc(CCCN2CCN(c3ccccc3)CC2)cc1,-9.66
8,Cc1nc2nc(C)c(CCC(=O)N3CCN(c4ccccc4)CC3)c(C)n2n1,-54.1
9,O=C(CCCC1=NS(=O)(=O)c2ccccc2N1)N1CCN(c2ccc(Cl)cc2)CC1,-50.1
10,COC(=O)c1ccc(NC(=O)CN2CCN(c3ccccc3)CC2)cc1,-30.3
11,Cc1nn(-c2ccccc2)c2nc(-c3ccco3)cc(C(=O)O)c12,-53.4
12,COC(=O)c1ccc(CSc2ncnc3c2nnn3-c2ccc(F)cc2)o1,-6.9
13,COC(=O)c1ccc(CSc2nc3ccc(Cl)cc3[nH]2)o1,-47.5
14,O=C1c2cc(O)c(O)cc2S(=O)(=O)C1c1ccccc1 (configuration not stated),-13
15,COc1ccc(-n2cnnc2SCc2cnc(-c3ccccc3)s2)cc1,-99.2
16,Cc1nc2ccc(NC(=O)c3ccco3)cc2nc1C,-98.9
17,Oc1ccc(C2C[C@H]3CC[C@@H]2C3)cc1O (some centres not stated),0.253
18,O=C(O)CCCN1C(=O)/C(=C\C(Cl)=C\c2ccccc2)SC1=S,-28.9
19,CN(C)c1ccc(N2CC(C)(C)C2=O)cc1,9.24
20,Cc1cccn2cc(-c3cccc(S(=O)(=O)N4CCCCC4)c3)nc12,-98.3
21,Cc1cc(C)c2ccc(N)nc2c1O,-14.6
22,COc1cc(C)nc(Oc2ccc(/C=N/O)cc2)n1,-95.2
23,CCN1CCN(C(=O)Nc2ccc(Cc3ccc(NC(=O)N4CCN(CC)CC4)cc3)cc2)CC1,-18.9

row,Structure (SMILES),"activity change, negative = inhibition [%]"
1,COCc1nnc(NC(=O)c2ccc(S(=O)(=O)N3CCCc4ccccc43)cc2)o1,-34.2
2,CCCC(O)(c1ccc(OC)cc1)C(CN(C)C)c1ccccc1 (configuration not stated),4.55
3,Nc1ccccc1Nc1c(F)c(F)nc(F)c1Cl,-37.7
4,Cc1ccc[n+](-c2nc([O-])sc2/C=N/Nc2ccc([N+](=O)[O-])cc2)c1,-43.9
5,O=C(CNC(=O)c1ccco1)Nc1ccc(N2CCCCCC2)cc1,-0.183
6,O=C(NCc1ccco1)C1CC(=O)N(c2ccc(O)cc2)C1 (configuration not stated),-85.4
7,O=C(CN1CCN(c2ccc(O)cc2)CC1)Nc1cc(S(=O)(=O)N2CCCC2)ccc1Cl,-40.9
8,COc1cc(/C=C/c2sc3ccccc3[n+]2CCCS(=O)(=O)[O-])ccc1O,-105
9,Nc1nc(-c2ccc3c(c2)CCCC3)cs1,-97
10,COc1ccc2c(c1)c1ncn(CCc3ccccc3)c(=O)c1n2C,-0.427
11,O=c1[nH]c(=S)[nH]c2sccc12,-34.4
12,Cc1ccc(CNC(=O)c2ccc(CS(=O)Cc3ccccc3Cl)o2)cc1 (configuration not stated),-1.87
13,O=c1oc2c3c4c(cc2s1)CCCN4CCC3,-13.7
14,Cc1cccc(N2CCN(C(=O)Cn3sc4nc(C)cc(C)c4c3=O)CC2C)c1 (configuration not stated),-57.4
15,Cc1ccc(N2CCN(S(=O)(=O)c3ccc4c(c3)NC(=O)C(C)C(=O)N4)CC2C)cc1 (configuration not stated),-30.2
16,CC(C)n1cc(C(=O)N2CCCC(N3CCN(c4cccc(Cl)c4)CC3)C2)cn1 (configuration not stated),-43.2
17,O=c1oc2ccccc2cc1-c1ccc(O)cc1O,371
18,Cc1c(Cl)c(-c2n[nH]c(=S)n2CC(C)C)nn1C,-54.1
19,Cn1cc(Cl)c(-c2n[nH]c(=S)n2-c2ccc(F)cc2)n1,18.2
20,CC(C)(C)c1ccc(C(=O)Oc2ccccc2CCC(=O)O)cc1,-56
21,CC(C)(C)c1ccc(Oc2ccc(N)cn2)cc1,49.2
22,CC1CCN(C(=S)c2ccc(O)cc2)CC1,-30
23,CN(C)c1ccc(C(=O)N2CCCC2)cc1,-10.3

row,Structure (SMILES),"activity change, negative = inhibition [%]"
1,COc1ccc(-c2n[nH]c(=S)n2Cc2ccco2)cc1,-32.4
2,CC1CCCCC1n1c(-c2cccnc2)n[nH]c1=S (configuration not stated),-2.8
3,C=CCn1c(-c2sccc2C)n[nH]c1=S,0.591
4,S=c1[nH]nc(-c2ccco2)n1/N=C/C=C/c1ccccc1,-45.1
5,N#Cc1ccccc1S(=O)(=O)N1CCN(C(=O)Cc2coc3cc(O)ccc23)CC1,-102
6,CCN(C=NC1=NN(c2cccc(C(F)(F)F)c2)CC1)CC,4.04
7,CCc1ccc(OC)c(-c2csc(N)n2)c1,3.63
8,COC(=O)c1[nH]c2cc(OC)ccc2c1N=CN(C)C,-64.5
9,O=c1oc(-c2ccc(F)cc2)nc2ccsc12,-52.7
10,O=C(Nc1ccccc1N1CCCCC1)c1cnccn1,-36.5
11,Cc1ccc(C(=O)C2CCN(CC(=O)Nc3ccc(N(C)C)cc3)CC2)cc1,-106
12,C=CCn1c(-c2ccc(N)cc2)nc2ccccc21,-33.2
13,C=CCn1c(-c2cc(OC)cc(OC)c2)n[nH]c1=S,-54.8
14,Cc1nnc(N2CCN(Cc3ccccc3)CC2)[nH]c1=O,42.6
15,CCN(C(=O)CN1CCN(c2cccc(Cl)c2)CC1)c1c(N)n(Cc2ccccc2)c(=O)[nH]c1=O,-43.8
16,CCn1c(=O)c2c3c(sc2n2c(=S)[nH]nc12)CCC3,-18.2
17,COc1cc(/C=N\NC(=O)c2ccc(-c3ccccc3)cc2)cc(OC)c1O,-59.8
18,COc1cccc(/C=N/NC(=O)CNC(=O)c2ccncc2)c1O,-31.5
19,COc1cc2c(ccc3cc(OC)c(OC)c(O)c32)cc1O,-112
20,Cc1nc2ccc(-c3ccccc3)cc2o1,-7.02
21,c1c2c(cc3sc(N4CCCCC4)nc13)OCO2,-5.07
22,O=C(O)c1[nH]c2ccccc2c1NS(=O)(=O)Cc1ccccc1,-42.2
23,C[C@H](NC(=O)c1cc2c(cn1)[nH]c1ccccc12)C(=O)O,-94.7

row,Structure (SMILES),"activity change, negative = inhibition [%]"
1,CCCn1cnc2cc(NCc3cccc(OC)c3)ccc21,395
2,Cn1cnc2cc(NCc3ccccc3O)ccc21,297
3,Oc1ccc(-c2n[nH]c(=S)n2Cc2ccco2)cc1,-29.1
4,COc1ccc(C(=O)N/N=C(\Cc2ncc[nH]2)c2ccccc2)cc1,-40
5,Cc1[nH]nc(-c2ccc(O)cc2O)c1Oc1ccccc1,-84.3
6,COc1ccc(S(=O)(=O)n2nc(OC(=O)c3ccco3)cc2N)cc1,-55.8
7,O=C1NN(c2ccccc2)C(=O)/C1=C\c1ccccc1,-5.6
8,N/C(=N\N=C\c1ccc(O)cc1)c1nonc1N,-84.5
9,Nc1cc(C(F)(F)F)ccc1C(=O)O,8.42
10,COc1ccccc1N1CC(C(=O)Nc2nnc(SCc3cccnc3)s2)CC1=O (configuration not stated),-17.9
11,Cc1ccc(-c2nc3cc(N)ccc3o2)c(C)c1,19.5
12,COC(=O)c1ccc(-c2nc3cc(N)ccc3o2)cc1,72.5
13,Nc1ccc2nc(-c3cccs3)[nH]c2c1,-80
14,Cc1ccc(C)c(-c2nc3cc(N)ccc3o2)c1,-81.2
15,COc1ccc(-c2cc(C(F)F)n3ncc(C(=O)n4ccnc4C)c3n2)cc1,-48
16,CCCN1CCC(=O)N([C@H](CSc2ccc(OC)cc2)CC(C)C)CC1,20.7
17,O=C(O)CCn1c2c(c3ccccc31)CCCC2,5.37
18,Cc1ccc(NCCC(=O)c2cccs2)cc1C,-51.1
19,Cc1ccc(Nc2nnns2)cc1C,-6.48
20,CN(C)c1ccc(CN(C(=O)c2cc3ccccc3oc2=O)C2CCS(=O)(=O)C2)cc1 (configuration not stated),-17.6
21,COc1ccc(NC2CCCN(C(=O)c3ccc(C)nc3)C2)cc1 (configuration not stated),289
22,S=c1[nH]nc(-c2ccncc2)n1Cc1ccco1,-47.7
23,Cc1cccc(C(=O)N2CCCC(N3CCN(c4ccc(F)cc4)CC3)C2)n1 (configuration not stated),-66.1
